High-throughput results (PubChem)
CHRM1 PAM – human CHRM1 positive allosteric modulation. 360,000 tested, 0.088% active. CHO-K1 hM1, Fluo-8 calcium fluorescence, ACh EC20; 0% = ACh EC20, 100% = maximal ACh. activation, % at 3 µM. P11229; in the data active means activation above about 19%, passing the limit was not always enough
Target sequence (P11229 whole entry, looked up): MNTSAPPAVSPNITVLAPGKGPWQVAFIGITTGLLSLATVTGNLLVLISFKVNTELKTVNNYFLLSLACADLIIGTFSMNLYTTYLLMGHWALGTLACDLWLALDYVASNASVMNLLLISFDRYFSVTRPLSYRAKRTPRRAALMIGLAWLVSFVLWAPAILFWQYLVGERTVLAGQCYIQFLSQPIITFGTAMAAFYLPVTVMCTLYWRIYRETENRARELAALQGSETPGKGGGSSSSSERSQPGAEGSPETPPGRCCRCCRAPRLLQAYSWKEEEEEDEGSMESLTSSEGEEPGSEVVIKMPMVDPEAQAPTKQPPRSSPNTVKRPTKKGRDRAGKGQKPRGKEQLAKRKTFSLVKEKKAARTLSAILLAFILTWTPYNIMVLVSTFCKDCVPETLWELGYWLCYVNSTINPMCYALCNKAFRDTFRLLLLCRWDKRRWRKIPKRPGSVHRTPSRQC
M1 ag – activates human CHRM1 receptor; CHO-K1 hM1, Fluo-8 calcium fluorescence, agonist mode; 0% DMSO, 100% acetylcholine EC100; activation, % at 3 µM; 360,000 tested, 0.33% active; AID 588814;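 active means activation above the run's mean compound activation plus 3 SD, cut at about 16% in these data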;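 further: peak over basal fluorescence ratio within a 140 s kinetic read after compound addition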
M1 antag – antagonists of human M1 muscarinic receptor | P11229 | CHO-K1 hM1, Fluo-8 calcium fluorescence, ACh EC80 antagonist | inhibition, % at 3 µM | 360,000 tested, 1.3% active | AID 588852;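 active means percent inhibition above its own plate's cutoff, namely the mean of that plate's compound wells plus 3 SD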;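 further: peak over basal fluorescence ratio during 140 s after agonist addition; 0% = ACh EC80 plus DMSO and 100% = DMSO alone without agonist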
M1 PAM parental – nonselective activator or artifact in parental CHO-K1 calcium assay | activation, % at 3 µM | ATP EC20, Fluo-8 calcium fluorescence; 0% at ATP EC20, 100% at ATP max | 360,000 tested, 0.02% active;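 active means activation above the run cutoff, the mean activation of all test compounds plus 3 SD, cut at about 40% in these data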;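 further: peak over basal fluorescence ratio in a 140 s read after ATP addition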
CHO-K1 Ca antag – M1 antagonist counterscreen hit in parental CHO-K1 cells; ATP-induced calcium, Fluo-8 fluorescence; inhibition, % at 3 µM; 360,000 tested, 0.6% active;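 active means inhibition above a per-plate cutoff, the plate's mean sample inhibition plus 3 SD, cut at about 24% in these data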;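 further: 0% = DMSO plus EC80 ATP and 100% = DMSO alone without ATP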
CHO-K1 Ca ag – counter-screen for M1 agonists: effect in parental CHO-K1 cells. Fluo-8 calcium fluorescence; scaled to maximal ATP response, vehicle zero. activation, % at 3 µM. 360,000 tested, 0.48% active. AID 602248; in the data active means activation above about 15%;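 further: untransfected CHO-K1 host cells lacking M1 receptor as counterscreen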
Starred values were filed as active, the others as inactive; . = no result shown. The list is not random: actives were taken first. Their share in the collection is about 2.4%.

SMILES	CHRM1 PAM	M1 ag	M1 antag	M1 PAM parental	CHO-K1 Ca antag	CHO-K1 Ca ag
COc1ccc(C(CCNCc2ccc(N(C)C)cc2)C(C)C)cc1 (configuration not stated)	-16	-1	39*	-28	28*	7
O=C(NCc1ccccc1)/C(=C\c1ccc([N+](=O)[O-])cc1)NC(=O)c1ccco1	15	17*	-11	-2	-1	1
Nc1c(C(=O)CSc2nc3ccccc3o2)c(=O)[nH]c(=O)n1C1CC1	16	7	-13	4	-11	2
Cc1cccc(C)c1N1CCN(C(c2cc3ccccc3o2)c2nnnn2C(C)(C)C)CC1 (configuration not stated)	.	.	.	18	4	2
COc1c2c(c(OC)c3ccccc13)[C@@]1(OC2)O[C@H](CCO)C[C@H](O)[C@H]1O	0	-3	-17	12	-8	0
COc1cc([N+](=O)[O-])ccc1NC(=O)CN1C(=O)NC2(CCCCC2C)C1=O (configuration not stated)	2	-4	-6	-7	-9	1
O=[N+]([O-])/C=C\c1ccc(N2CCCC2)c(F)c1	3	24*	51*	-3	18	27*
CCc1cccc(NC(=O)c2ccc(Cn3nc(C)cc3C)o2)c1	8	-9	-12	-12	24*	0
CCOC(=O)c1ccc(S(=O)(=O)N2CCN(C(=O)c3cccc(S(=O)(=O)N4CC(C)OC(C)C4)c3)CC2)cc1 (configuration not stated)	-3	-8	3	6	-15	1
CCOC(=O)C1CCCN(C2CCN(Cc3nc(Cc4ccccc4)no3)CC2)C1 (configuration not stated)	-8	17*	19	13	-12	1
CCOC(=O)CN(Cc1sccc1C)C(=O)Nc1ccc(OC)cc1OC	-8	-4	4	-14	25*	0
COc1cc(OC)c(C(=O)OCC(=O)N(Cc2ccccc2)C(C)(C)C)cc1OC	5	-4	-3	16	-7	2
COc1cccc(NC(=O)COC(=O)CC(NC(N)=O)c2ccc(Cl)cc2)c1 (configuration not stated)	4	-3	-6	17	-7	1
CC(C)C(O)(CC#CCN1CCCC1)c1ccccc1 (configuration not stated)	-26	-8	99*	17	-8	2
O=C1[C@@H](Oc2ccccc2)[C@@H](c2cnc3ccccc3c2)N1c1ccccc1	-20	-10	30*	0	-15	1
COc1cccc(CN2CCC2(C)C(=O)Nc2cnc3ccccc3c2)c1F (configuration not stated)	-13	-5	17	9	-8	4
CCOC(=O)N1CCN(C(=O)CSCC(=O)Nc2nc(-c3ccc(-c4ccccc4)cc3)cs2)CC1	-19	4	48*	8	7	8
COc1ccc(N2CCN(C(=O)Cn3nnc(-c4ccc(OC)c(OC)c4)n3)CC2)cc1	1	-1	-4	-5	-11	0
CC1c2cc3c(cc2CCN1CC(=O)Nc1ccc(S(=O)(=O)N2CCCC2)cc1)OCCCO3 (configuration not stated)	-41	-13	102*	7	-5	5
CCCCCCC[C@@H](C/C=C/CCC(=O)N(C)C/C(=C/Cl)C/C(=C\C(=O)N1CC(OC)=CC1=O)OC)OC	-11	-4	33*	1	-4	2
Cc1cc(C)c[n+](CC(=O)c2ccc(-c3ccccc3)cc2)c1	-23	-14	36*	18	-7	0
COc1ccccc1CNC(=O)c1cccc(S(=O)(=O)N2CCN(C)CC2)c1	-7	-7	10	-2	7	5
CCOC(=O)C1(CCOc2ccccc2)CCN(Cc2ccc(NC(C)=O)cc2)CC1	-9	-9	4	-13	-1	1
COc1ccc2nc(C)cc(SCC(NC(C)=O)C(=O)OC(C)C)c2c1 (configuration not stated)	-7	-4	11	-25	26*	1
O=C(O)c1ccc(C(=O)Nc2cccc3ccccc23)c(C(=O)O)c1	14	-2	-16	-7	2	0
SMILES	CHRM1 PAM	M1 ag	M1 antag	M1 PAM parental	CHO-K1 Ca antag	CHO-K1 Ca ag
O=C(Nc1nnc([C@H]2C[C@H](O)[C@@H](CO)O2)s1)c1ccc(Oc2ccccc2)cc1	3	-5	-7	-4	-3	0
COCc1ccc(CN2CCCC(CCC(=O)NCc3ccc(C)o3)C2)o1 (configuration not stated)	1	-4	7	17	-14	1
O=c1c2cc(Br)ccc2nc2n1CCCCC2	-20	-4	86*	-24	-4	0
COC[C@H]1CCCN1c1ccc2c(c1)O[C@H](COCc1ccccc1)CN([C@H](C)c1ccccc1)S2(=O)=O	.	.	.	17	-23	1
O=C(CN1C(=O)S/C(=C\c2ccccc2F)C1=O)NC1C=CS(=O)(=O)C1 (configuration not stated)	6	-3	-11	-1	-15	0
CCN1C(=O)c2cccc3c(N)ccc(c23)C1=O	-37	192*	48*	-15	19	72*
O=C(Nc1cc(Cl)cc(Cl)c1)c1cccc(OC(F)F)c1	-15	-4	23	-10	27*	1
CC1(C(=O)NS(=O)(=O)c2ccc(C#N)cc2)CCN1C(=O)C1(c2ccccc2)CC1 (configuration not stated)	6	-2	-10	16	-8	1
CCCCC(=O)Nc1ncc(S(=O)(=O)c2ccc([N+](=O)[O-])cc2)s1	11	23*	-4	16	-2	9
COc1ccc(NC(=S)N(CCCN2CCCC2)Cc2ccco2)cc1	-20	-8	36*	18	-10	0
Cc1sc(NC(=O)CSC2=NCCS2)nc1-c1ccccc1	-2	-4	-24	6	1	0
COC(=O)c1ccc(N2CCOCC2)c(NC(=O)Nc2cccc(OC)c2)c1	5	-4	-6	-8	14	0
CCC(=O)N(Cc1cc(=O)[nH]c2ccccc12)c1ccccc1	-22	-7	31*	10	-4	1
CC(C)(C)C1CCC(CN2C(Nc3ccccc3)=NC[C@@H]2Cc2ccccc2)CC1 (some centres not stated)	-28	-2	65*	20	5	17*
O=C(NCC1CCN(Cc2cccc(Cl)c2)CC1)C1CCCN(c2ncnc3c2nc2n3CCCCC2)C1 (configuration not stated)	-23	-5	75*	6	-12	5
Cc1ccc(-c2nn(CC(=O)N(C)C)c(=O)c3ccccc23)cc1S(=O)(=O)N(C)C	21*	-3	-50	12	-31	0
